# High-throughput results from PubChem BioAssay.
# A selection: hits, their analogues and other compounds. The true share with any hit is near 19%.
# IL-1B inflam inh: inhibitors of inflammasome signaling (IL-1 beta secretion). THP-1 LPS/ATP IL-1B secretion, AlphaLISA, 16 h; active compounds read low. activity change, % at 57.5 µM. hit rate 4.7% among 360,000; in the data active means activity change below about -50%; inconclusive means mostly about -30% to -49%
#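 Secreted IL-1B measured by AlphaLISA bead assay after 16 h compound exposure of THP-1 cells; compounds (final up to 57.5 uM) added 1 h before LPS (250 ng/mL) and ATP (1.25 mM) stimulation; lower signal means less secretion.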
# TDP1 block: TDP1 (human) enzyme inhibition; Q9NUW8; recombinant TDP1, AlphaScreen DNA substrate cleavage; Potency, µM (series often up to 130 µM), for inactives: at the highest dose activity change, negative = inhibition, usual class: inhibitors; hit rate 0.28% among 350,000; AID 485290; further: potency means the concentration at half of the fitted maximal effect; nearly all actives have a fitted effect of over 40% in size
# Target sequence (Q9NUW8 whole entry, looked up): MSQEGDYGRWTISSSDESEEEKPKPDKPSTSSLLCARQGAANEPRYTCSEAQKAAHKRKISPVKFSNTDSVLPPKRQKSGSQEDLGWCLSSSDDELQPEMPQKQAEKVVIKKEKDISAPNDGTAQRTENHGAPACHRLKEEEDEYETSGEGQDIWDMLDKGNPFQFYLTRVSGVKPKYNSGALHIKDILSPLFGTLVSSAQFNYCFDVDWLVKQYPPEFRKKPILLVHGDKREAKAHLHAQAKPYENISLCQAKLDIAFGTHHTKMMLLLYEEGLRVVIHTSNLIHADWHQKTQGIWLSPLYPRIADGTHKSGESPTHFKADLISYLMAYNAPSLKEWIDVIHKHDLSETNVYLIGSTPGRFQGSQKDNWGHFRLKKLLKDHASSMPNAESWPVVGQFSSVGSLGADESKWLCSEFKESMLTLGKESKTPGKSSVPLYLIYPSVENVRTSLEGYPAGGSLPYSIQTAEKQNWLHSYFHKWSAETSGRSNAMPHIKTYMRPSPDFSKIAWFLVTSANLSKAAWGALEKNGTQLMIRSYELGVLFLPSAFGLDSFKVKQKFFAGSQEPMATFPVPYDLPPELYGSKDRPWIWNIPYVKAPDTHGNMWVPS
#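 Enzyme-compound mixtures sat 15 min at room temperature, followed by a 5 min reaction with 15 nM final substrate and 10 min with AlphaScreen beads. Recombinant human Tdp1 was used at 1 nM final.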
# DT40 TDP1 CPT: growth inhibition of DT40 Tdp1-/-;hTDP1 cells with camptothecin (screen for TDP1 inhibitors); chicken DT40 Tdp1-/-;hTDP1 cells + 20 nM CPT, ATP luminescence, 48 h; Potency, µM (highest dose often 46.2 µM), for inactives: at the highest dose activity change, negative = growth inhibition, actives largely listed as inhibitors; hit rate 12% among 420,000; further: potency means the concentration at half of the fitted maximal effect; nearly all actives have a fitted effect of over 55% in size
#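 Chicken DT40 Tdp1-/- cells complemented with human TDP1, 400 cells/well, exposed to compounds plus 20 nM camptothecin for at least 48 h at 37 C; viability read as ATP content by CellTiter-Glo luminescence.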
# Giardia killer: kills Giardia lamblia | Giardia lamblia trophozoite viability | activity change, % at 7.66 µM, hits read low | hit rate 0.15% among 340,000 | AID 540267; in the data active means activity change below about -80%; inconclusive means between about -30% and that limit;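 further: parasites exposed to compound for two days anaerobically before the ATP read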
#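 Each well holds 100 Giardia trophozoites and compound. After two days (48 hrs) at 37 deg C in anaerobic conditions, ATP is quantified by luminescence.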
# ELG1 DNA repair: ELG1-dependent DNA repair inhibition; HEK293T ELG1-luciferase reporter, luminescence, 16 h; DNA damage induced by 5-fluorouridine; Potency, µM (highest dose often 46.1 µM), inactives show at the highest dose activity change, negative = inhibition, actives largely listed as inhibitors; hit rate 2.3% among 330,000; AID 504467; further: potency means the concentration at half of the fitted maximal effect; nearly all actives have a fitted effect of over 55% in size
#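 Overnight (16 hr) co-exposure of 2,000 cells/well to 5-fluorouridine and compound at 37 °C preceded detection. Luciferase was quantified via ONE-Glo luminescence; loss of signal denotes inhibition.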
# DT40 TDP1 no CPT: qHTS for Inhibitors of human tyrosyl-DNA phosphodiesterase 1 (TDP1): qHTS in cells in absence of CPT. DT40 Tdp1-/- hTDP1 cells, no CPT, ATP luminescence, 48 h. Potency, µM (series often up to 46.2 µM), for inactives: at the highest dose activity change, negative = growth inhibition, actives largely listed as inhibitors. hit rate 15% among 420,000. AID 686978, 2013; further: potency means the concentration at half of the fitted maximal effect; nearly all actives have a fitted effect of over 55% in size
#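 Seeded 400 DT40-hTDP1 cells/well (vehicle DMSO, no 20 nM CPT); pinned compounds; ≥48 hr at 37 °C; CellTiter-Glo luminescence as viability measure.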
# * hit, by the source's call; u = inconclusive; x = no result given; [ ] = remark or other dose. Unless noted, the call rests on the fitted dose curve; in most records, active means well fitted curve in the direction sought with a large enough effect; inconclusive means small, poorly fitted or top-dose-only effect, or another doubt; inactive means no such curve, though single readings can be large; an effect the other way counts as inactive or inconclusive. On the % scale 0 is the no-effect control and ±100 the full control effect.
SMILES,IL-1B inflam inh,TDP1 block,DT40 TDP1 CPT,Giardia killer,ELG1 DNA repair,DT40 TDP1 no CPT
Cc1cccc(N2CCN(Cc3cc(=O)oc4cc(C)ccc34)CC2C)c1 (centres undefined),x,7%,u,x,x,u
Cc1ccc(C)c(NC(=O)C(=O)NCCc2csc(-c3cccc(F)c3)n2)c1,x,-2%,u,x,x,-13%
CCOc1ccc(-c2cc(C(=O)NC(C)c3ccccc3)c3ccccc3n2)cc1 (centres undefined),x,3%,u,x,x,u
CCCCCCN1C[C@H](O)[C@@H](n2cc(-c3ccc(F)cc3)nn2)C[C@@H]1c1ccc(Cl)cc1,-27,x,u,x,x,18µM*
CC(=O)c1c(C)[nH]c(C(=O)OCC(=O)NCCc2ccc(F)cc2)c1C,48,2%,u,6,21µM*,23µM*
COc1ccc([C@@H]2[C@@H]3C(=O)N(C(C)(C)C)C(=O)[C@@H]3[C@]3(CC(C)C)C(=O)N(c4ccc(C(F)(F)F)cc4)C(=O)N23)cc1,8,x,-28%,22,19%,u
CCOC(=O)[C@H]1[C@H]2COc3cc(OC)ccc3[C@@H]2N2C(=O)CN(Cc3ccc(OC)cc3)C(=O)[C@@]12C,-3,3%,u,-7,u,-16%
O=C(NCc1ccccc1Cl)c1ccc(CS(=O)(=O)c2ccc(Br)cc2)o1,x,2%,23µM*,x,x,13µM*
O=C(c1ccncc1)N1N=C(C2CC2)CC1(O)C(F)(F)F (centres undefined),5,x,3.7µM*,10,-7%,5.2µM*
CC(C)(C)C(=O)NC(=S)Nc1sc2c(c1C#N)CCCCC2,-3,3%,u,4,u,23µM*
Cc1ccc(S(=O)(=O)Nc2ccccc2CNc2ccccn2)cc1,6,1%,-7%,-8,u,u
CCC(C)C(=O)Nc1cc(OC)c(OC)cc1C(=O)O (centres undefined),27,0%,7%,16,u,-2%
Clc1ccc(Nc2nc(-c3ccccc3)c3ccccc3n2)c(Cl)c1,x,-2%[12.3 µM],-9%,x,x,-1%
COc1ccc(-n2cnc3cc(C(=O)NC4CCCCCC4)ccc32)cc1,x,3%,u,x,x,u
C/C=C/c1ccc(Oc2nnnn2-c2ccc(C(N)=O)cc2)c(OC)c1,9,4%,15µM*,-8,-8%,21µM*
COc1ccc(CNCC(=O)Nc2cc(C)nn2-c2nc(C)cc(C)n2)cc1OC,-4,0%,9.2µM*,-14,4%,8.2µM*
CC1(C(=O)NCc2ccc(F)c(F)c2)Cc2c(-c3cccc(C(F)(F)F)c3)ccnc2O1 (centres undefined),65,x,16µM*,x,x,16µM*
COc1ccc(S(=O)(=O)N2CCCC(C(=O)Nc3ccc4c(c3)OCCO4)C2)cc1 (centres undefined),u,7%,21µM*,23,u,u
